Laboratory results as given in PubChem BioAssay AID463173 (ICCB-Longwood Screening Facility, Harvard Medical School, 2010).
Among all 52,000 compounds or so, about 4,300 (8.3%) were called active. The sample holds actives, similar compounds and a random draw of the others, so the mix is not that of the screen. Cut-off read from the data, not from the text of the source: active = survival mostly below about 52% (no sharp cut-off); inactive = mostly above about 56%.

Test system: DeltatarO mutant
Assay: S. aureus survival, RN4220 and DeltatarO strains – OD600, teichoic acid synthesis inhibitors, primary screen (AID 463173)
Conditions: S. aureus RN4220 wild type/DeltatarO growth, OD600, 18 h, stronger effect = lower value, screened at 18.75 µg/mL (by protocol)

Structure (SMILES)	survival
CCC1CCCCN1CCCNC(=O)c1[nH]c2ccccc2c1Sc1ccc(Cl)cc1 (stereo unspecified)	-1% (active)
CCC1CN(C(=O)N2CCC(C(=O)NCCN(CC)CC)CC2)c2cc(C)ccc2O1 (stereo unspecified)	94% (inactive)
Cc1ccc2cc3cc(C(=O)N(C)c4ccccc4C)oc3nc2c1	53% (active)
CCC(=O)N1CCc2cc(S(=O)(=O)NC(CC(C)C)C(=O)Nc3ccc(CC)cc3)ccc21 (stereo unspecified)	60% (active)
Cc1ccc(S(=O)(=O)C(CNC(=O)c2ccc(C(F)(F)F)cc2)c2ccco2)cc1 (stereo unspecified)	130% (inactive)
Fc1cccc(CSc2ccc(-c3cccs3)nn2)c1	94% (inactive)
O=C(NCc1ccccc1Cl)c1cnc2sc(N3CCCCC3)nn2c1=O	76% (inactive)
Cc1ccc(F)c(NC(=O)Nc2ccc3snnc3c2)c1	97% (inactive)
COc1ccc(-c2nnc(SCC(=O)NC3CCCC3)nc2-c2ccc(OC)c(OC)c2)cc1OC	47% (active)
CN(c1ccc(C(=O)NCC2CCCO2)cc1)S(C)(=O)=O (stereo unspecified)	74% (inactive)
Cc1ccc(C(=O)Nc2nnc(S(=O)(=O)N3CCc4ccccc43)s2)cc1	26% (active)
CC(=O)Nc1ccc2nc3c(=O)[nH]c(=O)[nH]c3nc2c1	72% (inactive)
COc1ccc(OC)c(CNC(=O)c2cc3ccc4cccnc4c3[nH]2)c1	112% (inactive)
Cc1ccc2c(c1)-c1ncc(C(=O)c3cc(Br)ccc3O)cc1CO2	62% (inactive)
Cc1ccc(C)c(Nc2nn3c(=O)c4ccc(C(=O)NCc5cccs5)cc4nc3s2)c1	65% (inactive)
Cc1ccc(CNC(=O)CSCc2nc(-c3ccc(Cl)cc3)oc2C)cc1	66% (inactive)
CC1=C(C#N)C(=O)NC(C)(C)C1	76% (inactive)
O=C(c1ccco1)n1nc(-c2ccc(Cl)cc2)nc1NCc1ccccc1	74% (inactive)
COc1cc2nc(NCCc3ccc(Cl)cc3)n3nc(-c4ccccc4)nc3c2cc1OC	51% (inactive)
COc1cc(NC(=O)c2cc3c(s2)-c2ccccc2OC3)cc(OC)c1OC	55% (inactive)
COc1ccc(Cl)cc1NS(=O)(=O)c1cc(Br)cc2c1N(C(=O)C1CC1)CC2	55% (active)

Structure (SMILES)	survival
CC(=O)N1CCc2cc(CNS(=O)(=O)c3ccc(Br)s3)ccc21	73% (inactive)
CCCCSCCCNC(=O)c1cn(CC)c2ccc(S(=O)(=O)N(C)C3CCCCC3)cc2c1=O	24% (active)
CCCOc1ccc(C2C(=O)N(C3CCCCC3)CC(=O)N2CCc2ccccc2)cc1OC (stereo unspecified)	86% (inactive)
CCSc1ncc(Cl)c(C(=O)Nc2c(C(=O)Nc3ccc(Cl)cc3)oc3ccccc23)n1	105% (inactive)
COCCCNc1oc(-c2ccc(COc3ccccc3C)o2)nc1C#N	43% (active)
Cc1ccc(-n2nnnc2CNC(=O)c2ccc(F)cc2)cc1C	106% (inactive)
CCOc1ccc(/C=C/C(=O)Nc2sc3c(c2C(=O)OC)C(C(=O)OC)CC3)cc1 (stereo unspecified)	56% (inactive)
CN(C)CCCNc1cn[nH]c(=O)c1Cl	93% (inactive)
CCn1cnc2sc(C(=O)Nc3ccccc3)c(C)c2c1=O	87% (inactive)
Cc1ccc(-c2c(C(=O)NCCc3ccccc3)oc(=O)c3ccccc23)cc1	91% (inactive)
COc1ccc(C(=O)/C=C/c2cn(CC(O)CN3CCc4ccccc43)c3ccccc23)cc1OC (stereo unspecified)	68% (inactive)
Cc1ccc(NC(=O)CSc2n[nH]c(-c3ccc(F)cc3)n2)cc1F	128% (inactive)
CCCCCCSc1ncc(C#N)c(N)n1	84% (inactive)
Cc1ccc(NC(=O)NCCc2c(C)nn(C)c2C)c(Cl)c1	72% (inactive)
C=C(C)c1cccc(C(C)(C)NC(=O)NC2CC(C)(C)NC(C)(C)C2)c1	107% (inactive)
COc1ccccc1C1CC(=O)NC(C)=C1C(=O)OC1CCCCCC1 (stereo unspecified)	86% (inactive)
O=C1CC(c2nc3ccccc3[nH]2)CN1c1cccc(Cl)c1 (stereo unspecified)	81% (inactive)
COc1ccc(C)cc1NC(=O)C(Cc1ccccc1)NS(=O)(=O)c1ccc(Br)s1 (stereo unspecified)	131% (inactive)
CS(=O)(=O)c1ncc(Cl)c(C(=O)Nc2c(C(=O)c3ccc(Cl)cc3)oc3ccccc23)n1	109% (inactive)
CCOCCCNC(=O)C(c1ccccc1)N(Cc1ccc2c(c1)OCO2)C(=O)c1ccc(NC(C)=O)cc1 (stereo unspecified)	51% (inactive)
Cc1cc(C)c(NC(=O)Cn2c(=O)n(CC(=O)NCc3ccccc3Cl)c(=O)c3sccc32)c(C)c1	171% (inactive)

Structure (SMILES)	survival
Cc1ccc(N(C)S(=O)(=O)c2ccc(-c3coc(C)n3)cc2)cc1	75% (inactive)
CC(C)NC(=O)CSc1nnc(Cc2ccccc2)n1C	83% (inactive)
CCN(C(=O)c1cc2c(s1)-c1c(C)cccc1OC2)c1ccccc1F	97% (inactive)
COc1ccccc1C(=O)Nc1cccc(C(=O)OCc2cc(=O)n3ccsc3n2)c1	-4% (active)
O=C(Nc1ccccc1C(F)(F)F)c1noc2c1CCCC2	63% (inactive)
COc1ccc(NC(=O)C2CCC(CNS(=O)(=O)c3ccc4c(c3)C(C)(C)C(=O)N4C)CC2)cc1 (stereo unspecified)	54% (inactive)
Clc1cccc(-n2ncc3c(N4CCC(Cc5ccccc5)CC4)ncnc32)c1	83% (inactive)
CC(C)CCNC(=O)c1ccc2c(c1)NC(=O)C(CS(=O)(=O)Cc1ccc(F)cc1)N2 (stereo unspecified)	80% (inactive)
O=C(CCS(=O)(=O)c1cccc2nonc12)Nc1ccc(F)cc1F	124% (inactive)
CC1CCc2c(sc(NC(=O)COc3ccccc3C(C)(C)C)c2C#N)C1 (stereo unspecified)	67% (inactive)
CC(=O)Nc1cc(OC(C)=O)c2nonc2c1OC(C)=O	29% (active)
Cc1ccc(C)c(N2CCN(C(=O)c3cc4ccc5cccnc5c4[nH]3)CC2)c1	95% (inactive)
O=C(CSc1c2c(nc3ccccc13)CCC2)Nc1ccc(F)cc1	127% (inactive)
COc1cccc(CNC(=O)c2cnc(N3CCCCC3)c3ccccc23)c1	86% (inactive)
CC(C)(C)c1ccc(C(=O)N2CCC(c3noc(-c4ccc(S(=O)(=O)N5CCCC5)cc4)n3)CC2)cc1	89% (inactive)
O=C(NCc1ccc2c(c1)CCN2C(=O)c1ccc(Cl)cc1)c1ccco1	80% (inactive)
Cc1ccc(OCC(=O)Nc2cccc(-c3nc4ccccc4s3)c2)cc1	47% (active)
CCC12CN3CC(C)(CN(C1)C3c1ccc(O)cc1O)C2=O (stereo unspecified)	78% (inactive)
O=C(COCc1cc(-c2ccc3c(c2)OCO3)on1)NCc1ccc(F)cc1	85% (inactive)
